Screening data from PubChem.
PME-1 inh: PME-1 (human) inhibition. Q9Y570. recombinant PME-1, FP-Rh probe fluorescence polarization. inhibition, % at 5.9 µM. hit rate 0.53% among 320,000. AID 2130;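 active means inhibition above the campaign mean of all compounds plus 3 SD, cut at about 26% in these data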;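 further: competitive labeling of PME-1 active site by serine hydrolase directed probe; 0% = PME-1 with DMSO and 100% = wells lacking PME-1 enzyme; inhibitors block probe labeling so polarization falls and inhibition rises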
Fam108B counter: counter-screen for RBBP9 inhibitors: inhibitors of mouse Fam108B; hit rate 0.33% among 300,000; AID 1947; inhibition, % at 9.51 µM; recombinant Fam108B, FP-Rh probe fluorescence polarization;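 active means inhibition above the screen mean inhibition plus 3 SD, computed separately per campaign, cut at about 18% in these data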;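 further: inhibitors lower polarization as less probe binds the enzyme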
LYPLA2 counter: counter-screen for PME1 inhibitors: inhibitors of human LYPLA2. O95372. recombinant LYPLA2, FP-Rh probe fluorescence polarization. inhibition, % at 5.9 µM. hit rate 0.38% among 320,000;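 active means inhibition above the screen-wide mean plus 3 SD, limit set per campaign, cut at about 26% in these data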;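 further: 0% = LYPLA2 with DMSO and 100% = wells lacking LYPLA2 enzyme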
PAD4 FP inh: blocks human protein arginine deiminase 4. recombinant PAD4, RCA probe fluorescence polarization. hit rate 0.41% among 330,000. Q9UM07. AID 485272. inhibition, % at 6.36 µM;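 active means percent inhibition above a cutoff equal to the mean of all tested compounds plus 3 SD, cut at about 15% in these data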;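 further: 0% = PAD4 with RCA probe and DMSO and 100% = probe without PAD4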
GSTO1 counter: GSTO1 inhibition, counter-screen for RBBP9 inhibitors; P78417; recombinant GSTO1, activity-based probe fluorescence polarization; inhibition, % at 5.96 µM; hit rate 1.1% among 300,000; AID 1974;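 active means inhibition above the campaign mean inhibition plus 3 SD, cut at about 35% in these data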;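 further: 0% = GSTO1-1 with DMSO and 100% = wells lacking GSTO1-1 enzyme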
LYPLA1 inh: counter-screen for PME1 inhibitors: inhibitors of human LYPLA1; recombinant LYPLA1, FP-Rh probe fluorescence polarization; inhibition, % at 5.9 µM; hit rate 0.16% among 320,000;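 active means inhibition above the mean of all tested compounds plus 3 SD, set per campaign, cut at about 14% in these data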;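 further: inhibitors block serine hydrolase probe labeling of LYPLA1 so polarization falls; 0% = enzyme with DMSO and 100% = wells lacking LYPLA1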
Target sequence (O75608 whole entry, looked up): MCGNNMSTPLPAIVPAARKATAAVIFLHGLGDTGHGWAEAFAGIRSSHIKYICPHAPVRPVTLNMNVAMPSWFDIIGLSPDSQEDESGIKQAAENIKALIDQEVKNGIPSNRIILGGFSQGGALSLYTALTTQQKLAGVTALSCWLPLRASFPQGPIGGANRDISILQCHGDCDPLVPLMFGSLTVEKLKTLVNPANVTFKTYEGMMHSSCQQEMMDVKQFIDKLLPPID
PAD4 FP conf: PAD4 (human) inhibition, confirmed; shares compounds with PAD4 FP inh; recombinant PAD4, RCA probe fluorescence polarization; hit rate 28% among 1,200; inhibition, % at 6.36 µM;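 active means mean inhibition across replicates above the hit cutoff set by the earlier primary screen, cut at about 15% in these data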;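 further: inhibitors block active-site labeling by the probe so polarization falls; 0% = PAD4 with probe and DMSO and 100% = probe without PAD4 enzyme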
Numbers without * were called inactive; / = not tested or not shown. A selection: hits, their analogues and other compounds. The true share with any hit is near 1.8%.

SMILES	PME-1 inh	Fam108B counter	LYPLA2 counter	PAD4 FP inh	GSTO1 counter	LYPLA1 inh	PAD4 FP conf
O=C(CCN1CCOCC1)Nc1cc(C(=O)Nc2ccc(Cl)cc2)ccc1N1CC2CC(C1)c1cccc(=O)n1C2 (stereo not given)	7	-2	-7	-5	6	0	/
Cc1cc(NC(=O)CN2C(=O)[C@@H]3[C@H](C2=O)[C@@H]2C[C@H]3C(Br)C2Br)no1 (stereo not given in full)	-1	-1	2	13	2	4	/
Cc1ccc(C)c(OCCC(=O)NCCc2ccc(F)cc2)c1	5	-4	7	1	-3	1	/
Cc1cc(OC(=O)c2ccccc2)n(CCC#N)n1	4	1	-2	40*	29	2	1
COc1ccc(-c2cc(=O)[nH][nH]2)cc1	6	-2	17	56*	24	3	-5
COc1cccc(C(=O)OCC(=O)c2c(N)n(C)c(=O)n(C)c2=O)c1	-2	/	1	22*	/	0	5
O=C(CN1CCN(c2ccccn2)CC1)Nc1nc2ccccc2s1	3	-8	-2	18*	8	-1	6
Cc1ccc(C(=O)NCC(=O)OCC(=O)NC2CCS(=O)(=O)C2)cc1C (stereo not given)	-3	6	6	35*	0	2	4
COc1cccc(/C=N/NC(=O)CNC(=O)C(c2ccccc2)c2ccccc2)c1O	0	1	2	-2	5	-1	/
COCc1cc(=O)n2[nH]c(C)cc2n1	-4	-4	3	1	3	0	/
COc1ccccc1N1C(=O)c2ccc(C(=O)Nc3cccc(C(C)=O)c3)cc2C1=O	-12	-9	13	37*	0	-16	34*
N#CC1=C(N)OC2=C(CN(Cc3ccccc3)C/C2=C\c2cccnc2)C1c1cccnc1 (stereo not given)	4	7	5	2	-6	6	/
NC(=O)c1ccc(NC(=O)CSC(=O)c2ccccc2)cc1	/	/	/	17*	/	/	8
CCOC(=O)CC(/C(C)=N\O)c1ccccc1 (stereo not given)	0	5	1	21*	3	-4	-6
N#Cc1cccc(NS(=O)(=O)c2ccccc2Cl)c1	6	/	3	22*	/	0	1
O=C(CCCC(=O)OCC(Cl)=C(Cl)Cl)Nc1ccccc1	-3	-4	4	-3	0	-1	/
CN(C)c1ccc(NC(=S)c2ccc3ccccc3n2)cc1	4	8	-2	38*	30	-6	6
CCN(Cc1ccc2c(c1)OCO2)C(=O)CSc1ncnc2sccc12	9	/	-11	1	/	-4	/
O=C(CCCn1c(=S)[nH]c2cc3c(cc2c1=O)OCO3)N1CCN(c2ccc(Cl)cc2)CC1	4	-9	11	-4	-2	2	/
Cc1ccc(C2=Nc3ccccc3SC(c3cccc([N+](=O)[O-])c3)C2)cc1 (stereo not given)	-5	-6	5	18*	6	1	-6
CCOC(=O)C1=C(C)N=c2s/c(=C\c3ccc(OCC(=O)O)c(OC)c3)c(=O)n2C1c1ccc(OC)cc1 (stereo not given)	3	-8	-2	15*	-10	-4	3
O=S(=O)(NC1=NCCCCC1)c1ccc2sc(NS(=O)(=O)c3ccc4ccccc4c3)nc2c1	-5	-2	-6	30*	-42	-2	22*
COc1ccc(Cl)cc1Nc1nc(C)nc2c1oc1ccccc12	-1	-11	-2	15*	1	0	-15
O=C(O)c1ccc(N=NNc2cccc([N+](=O)[O-])c2)cc1	1	2	3	-4	3	5	/
COC(=O)/C(=C/Nc1ccccc1)[N+](=O)[O-]	-8	-2	2	3	-4	2	/
COc1ccc(CCN2C(=O)CC(Nc3ccc(N4CCOCC4)cc3)C2=O)cc1OC (stereo not given)	4	3	7	20*	4	0	19*
O=C(NC(=S)NC1CCN(Cc2ccccc2)CC1)c1ccc(F)cc1	-1	-7	-2	33*	-7	-4	37*
CCOC(=O)C1(C)C=C(Nc2ccc(O)cc2)C(=O)N1c1ccc(O)cc1 (stereo not given)	13	2	16	85*	89*	5	6
C[C@@H](NC(=O)C(=O)c1c[nH]c2ccccc12)c1ccccc1	5	-3	6	4	-3	2	/
